# Measurements published in PubChem BioAssay AID504708 (Sanford-Burnham Center for Chemical Genomics, 2011).
# The other results are listed elsewhere or left out. Unmarked numbers belong to inactive results. Activity calls are given as the source filed them.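 Rule for the calls: active = inhibition at or below a set negative limit, negative inhibition meaning the enzyme was activated; inactive = the rest.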
# Target: Hexokinase HKDC1 (Homo sapiens) (UniProt Q2TB90)
# Experiment: compounds raising human HKDC1 activity – biochemical, single concentration, confirmation (AID 504708)
# Settings: recombinant HKDC1, G6PDH/diaphorase resazurin fluorescence; at 20 µM; active compounds read low
# Hexokinase HKDC1 (Homo sapiens), sequence (Q2TB90 whole entry, looked up): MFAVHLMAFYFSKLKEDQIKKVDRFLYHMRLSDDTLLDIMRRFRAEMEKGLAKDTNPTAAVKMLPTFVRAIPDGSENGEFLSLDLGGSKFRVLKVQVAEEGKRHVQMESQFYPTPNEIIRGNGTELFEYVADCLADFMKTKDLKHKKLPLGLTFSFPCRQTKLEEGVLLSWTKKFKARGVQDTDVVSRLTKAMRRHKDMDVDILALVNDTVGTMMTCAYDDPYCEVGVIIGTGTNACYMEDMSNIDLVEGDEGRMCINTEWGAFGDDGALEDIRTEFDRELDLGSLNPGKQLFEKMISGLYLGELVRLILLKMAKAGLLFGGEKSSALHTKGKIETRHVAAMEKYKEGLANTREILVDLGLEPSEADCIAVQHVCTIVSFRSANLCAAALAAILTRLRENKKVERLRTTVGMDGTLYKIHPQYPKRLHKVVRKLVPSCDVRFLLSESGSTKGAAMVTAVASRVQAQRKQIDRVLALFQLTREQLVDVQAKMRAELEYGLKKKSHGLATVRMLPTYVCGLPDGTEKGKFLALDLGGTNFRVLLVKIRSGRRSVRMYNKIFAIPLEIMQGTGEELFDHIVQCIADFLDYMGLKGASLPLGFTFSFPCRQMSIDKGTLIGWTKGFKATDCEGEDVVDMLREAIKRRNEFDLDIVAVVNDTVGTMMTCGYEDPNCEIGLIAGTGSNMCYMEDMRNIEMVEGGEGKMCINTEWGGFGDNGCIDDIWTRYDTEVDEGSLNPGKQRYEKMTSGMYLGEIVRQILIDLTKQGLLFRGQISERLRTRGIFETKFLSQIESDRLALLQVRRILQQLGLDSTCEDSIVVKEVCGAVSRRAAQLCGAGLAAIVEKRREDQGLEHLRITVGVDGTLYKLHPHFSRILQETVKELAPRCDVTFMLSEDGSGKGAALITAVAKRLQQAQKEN
row,Compound,inhibition
1,CCOC(=O)CSc1nc2ccc(C)cc2n2cnnc12,63.8%
2,Cc1ccc2oc(=O)c3cnn(CC(=O)N4CCCCCC4)c3c2c1,-63.5% (active)
3,COc1ccc(N(CC(=O)N/N=C/c2cccc3c2OCCO3)S(=O)(=O)c2ccc(NC(C)=O)cc2)cc1,19.1%
4,O=C1C(Cl)=C(Oc2ccccc2)C(=O)c2ccccc21,77.7%
5,CC(=O)/C(=N\Nc1ccc(Cl)cc1Cl)Sc1cccc2cccnc12,-44.8% (active)
6,CC(C)(C)Nc1c(N)c(=O)oc2ccccc12,-27.1%
7,Cc1cc(C(=O)CCl)c(C)n1CC1COc2ccccc2O1 (stereo not given),11%
8,O=S(=O)(Nc1ccc(O)c2ccccc12)c1ccc(OC(F)(F)F)cc1,19.8%
9,CN1c2ccc(C=O)c3c(C=O)ccc(c23)N(C)C1(C)C,61.2%
10,CC(=O)N(C1=C(Cl)C(=O)c2ccccc2C1=O)c1ccc(C(=O)O)cc1,64.4%
11,O=c1[nH]c2ccccc2n2c(-c3ccccc3)nnc12,58.5%
12,COc1ccc2c(c1)c(=Cc1ccc(N(C)C)cc1)c1cc(-c3ccccc3)[n+](C)n12,31.2%
13,Cc1ccc(Nc2nc(-c3sc(NC(=O)c4ccccc4)nc3C)cs2)cc1,12.1%
14,C[N+](C)(CCCCCC[N+](C)(C)CCCN1C(=O)c2cccc3cccc(c23)C1=O)CCCN1C(=O)c2cccc3cccc(c23)C1=O,-82% (active)
15,CCOC(=O)C1=C(c2ccc(OC)cc2)C(=O)c2ccccc2C1=O,75%
16,COCCNC(=O)Nc1ccc2nc(-c3ccco3)c(-c3ccco3)nc2c1,-20.8%
17,O=C(CSc1cccc2cccnc12)N/N=C/c1cccnc1,-46.6% (active)
18,Clc1cccc(N=C2NN=C(c3ccc4c(c3)OCCO4)CS2)c1,-99.6% (active)

row,Compound,inhibition
1,CCC(=C/c1sc2ccc3ccccc3c2[n+]1C)/C=C1\Sc2ccc3ccccc3c2N1C,24.1%
2,COc1ccc(NC(=O)CSc2ccc(-c3ccco3)nn2)c(OC)c1,70.8%
3,CCCc1nc2oc3c(OCC)ncnc3c2c2c1COC(C)(C)C2,14.9%
4,CCOc1cc(/C=N/n2cnnc2)c(Br)cc1O,28.4%
5,Cc1cc(C2=NNC(=Nc3ccc(S(=O)(=O)N4CCOCC4)cc3)SC2)c(C)n1CC1CCCO1 (stereo not given),-55.8% (active)
6,Nc1ccc2nc3c(=O)[nH]c(=S)[nH]c3nc2c1,-3.17%
7,O=C(c1cccnc1)N(c1cc2sc(=O)oc2c2ccccc12)S(=O)(=O)c1ccccc1,-5%
8,O=C(CSc1n[nH]c(-c2cccnc2)n1)Nc1ccnc2ccccc12,46%
9,Cc1ccc(N(Cc2cc(=O)[nH]c3ccccc23)C(=O)CCl)cc1,34.5%
10,COC(=O)c1ccc(NCc2cc(O)ccc2O)cc1,65.1%
11,CCn1cc(C(=O)NCc2ccc3c(c2)OCO3)c2cc(OC)c(OC)cc2c1=O,45.9%
12,Cc1ccc(C(=O)O)cc1-c1ccc(/C=C2\SC(=O)N(CC(=O)Nc3ccc4c(c3)OCO4)C2=O)o1,13.9%
13,O=c1ccc2c(-c3ccccc3S(=O)(=O)O)c3ccc(O)c(O)c3oc-2c1O,14.4%
14,O=C(Nc1ccccc1Cl)/C(Cl)=C(\Cl)S(=O)c1ccccc1 (stereo not given),-5.2%
15,COc1ccc(C(CCN(Cc2ccc(OC)c(OC)c2)C(=O)CCl)c2ccccc2)cc1 (stereo not given),17.4%
16,O=C(NC1=CC(=O)c2ccccc2C1=O)c1ccccc1,69.9%
17,CCc1ccc2c(c1)C1(NN=C(c3ccccc3)S1)C(=O)N2 (stereo not given),-13.6%
